# Reference: paper PMC5700166
# Changes are numbered by the printed parent chain.
# Experiments:
# Assay in all cases: protein-binding microarray (PBM); PBM: ~300 nM protein, 6 mM HEPES pH 7.8, 80 mM KCl, 0.5 mM EDTA, 0.5 mM EGTA, 6% glycerol, 35 ng/ul poly-dIdC, 1% milk, 1 h, room temperature; Ap Aiptasia and Nv Nematostella (sea anemones) / Co Capsaspora / Aq Amphimedon (sponge) / Dm Drosophila / Hu human; RHD is the Rel homology domain; high values mean tight binding
# Conditions in all cases: dsDNA, one strand shown
# [1] = target: T1, GST-Ap-NF-kB RHD (Exaiptasia pallida (Aiptasia), UniProt A0A913YAJ5 2-422)
# T1 sequence: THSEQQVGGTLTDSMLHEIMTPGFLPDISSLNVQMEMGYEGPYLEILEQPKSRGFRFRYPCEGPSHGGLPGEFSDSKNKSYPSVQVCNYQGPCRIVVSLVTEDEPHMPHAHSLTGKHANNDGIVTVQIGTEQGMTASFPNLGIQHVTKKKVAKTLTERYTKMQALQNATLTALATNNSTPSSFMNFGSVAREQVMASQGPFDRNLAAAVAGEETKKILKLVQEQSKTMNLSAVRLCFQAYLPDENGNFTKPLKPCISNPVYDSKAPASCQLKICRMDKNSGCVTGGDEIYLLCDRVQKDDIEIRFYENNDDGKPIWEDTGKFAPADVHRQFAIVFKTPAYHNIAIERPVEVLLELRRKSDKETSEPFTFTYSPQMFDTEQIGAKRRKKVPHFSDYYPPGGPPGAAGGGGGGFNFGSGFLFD
# [2] = target: T2, GST-Nv-NF-kB (Cys allele) (Nematostella vectensis, UniProt E5G601 2-411)
# T2 sequence: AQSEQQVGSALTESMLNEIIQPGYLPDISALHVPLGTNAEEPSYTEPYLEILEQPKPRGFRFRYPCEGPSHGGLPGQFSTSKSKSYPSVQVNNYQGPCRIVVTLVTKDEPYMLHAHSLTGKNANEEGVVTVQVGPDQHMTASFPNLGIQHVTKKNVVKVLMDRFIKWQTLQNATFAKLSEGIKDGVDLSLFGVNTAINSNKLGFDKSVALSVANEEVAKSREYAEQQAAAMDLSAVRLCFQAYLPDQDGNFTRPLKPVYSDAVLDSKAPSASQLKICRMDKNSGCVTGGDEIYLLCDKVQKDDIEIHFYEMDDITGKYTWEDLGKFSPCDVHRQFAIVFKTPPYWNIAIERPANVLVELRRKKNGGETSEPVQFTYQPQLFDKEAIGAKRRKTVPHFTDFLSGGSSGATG
# [3] = target: T3, GST-Co-NF-kB (Capsaspora owczarzaki, UniProt F1ARL5 200-546)
# T3 sequence: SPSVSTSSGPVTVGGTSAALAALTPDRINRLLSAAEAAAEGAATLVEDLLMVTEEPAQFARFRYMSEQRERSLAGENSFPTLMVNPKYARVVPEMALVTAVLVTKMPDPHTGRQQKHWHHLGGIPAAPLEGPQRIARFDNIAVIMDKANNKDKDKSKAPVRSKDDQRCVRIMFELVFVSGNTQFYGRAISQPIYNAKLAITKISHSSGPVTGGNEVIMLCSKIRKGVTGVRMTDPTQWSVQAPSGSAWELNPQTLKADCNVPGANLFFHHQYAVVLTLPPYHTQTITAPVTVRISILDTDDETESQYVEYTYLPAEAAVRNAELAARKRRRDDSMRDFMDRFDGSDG
# [4] = target: T4, GST-Aq-NF-kB (Amphimedon queenslandica, UniProt A9Y5G7 2-389)
# T4 sequence: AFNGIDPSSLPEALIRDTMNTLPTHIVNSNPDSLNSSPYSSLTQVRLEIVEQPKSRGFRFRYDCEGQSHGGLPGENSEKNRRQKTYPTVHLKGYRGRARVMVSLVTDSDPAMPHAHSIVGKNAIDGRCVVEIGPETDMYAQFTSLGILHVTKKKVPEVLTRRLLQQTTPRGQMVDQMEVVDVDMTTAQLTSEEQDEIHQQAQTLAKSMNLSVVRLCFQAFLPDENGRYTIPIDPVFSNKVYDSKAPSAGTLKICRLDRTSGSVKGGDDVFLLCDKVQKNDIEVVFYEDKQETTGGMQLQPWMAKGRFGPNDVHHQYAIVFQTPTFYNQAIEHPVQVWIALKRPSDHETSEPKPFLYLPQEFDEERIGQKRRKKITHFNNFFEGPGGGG
# [5] = target: T5, GST-Nv-NF-kB (Ser allele) (Nematostella vectensis, UniProt A7UNT2 2-411)
# T5 sequence: T2 sequence with Q21R, C66S, S207N, E215Q, V217A, E225K, A268E, D399E
# [6] = target: T6, GST-Dm-Relish (Drosophila melanogaster, UniProt Q94527 99-473)
# T6 sequence: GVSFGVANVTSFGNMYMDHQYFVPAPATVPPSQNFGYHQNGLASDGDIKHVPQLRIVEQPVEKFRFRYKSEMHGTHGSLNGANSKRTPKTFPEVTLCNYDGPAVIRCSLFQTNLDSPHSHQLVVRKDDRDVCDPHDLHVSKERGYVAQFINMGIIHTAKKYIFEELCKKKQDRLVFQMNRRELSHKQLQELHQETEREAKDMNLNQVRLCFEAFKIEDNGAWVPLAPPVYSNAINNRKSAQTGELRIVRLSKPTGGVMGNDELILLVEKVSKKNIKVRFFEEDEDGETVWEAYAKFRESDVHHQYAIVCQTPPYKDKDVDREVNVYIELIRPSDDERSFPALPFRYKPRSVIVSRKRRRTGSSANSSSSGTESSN
Sequence,binding signal [1] [z-score],binding signal [2] [z-score],binding signal [3] [z-score],binding signal [4] [z-score],binding signal [5] [z-score],binding signal [6] [z-score]
CCGATTAACATCAACTGGGAAAATGATGTTAATCGGGTCTTGATTCGCTTGACGCTGCTG,1.66,3.04,3.52,1.65,–,–
CCGATTAACATCAGGAAAGTACCTGATGTTAATCGGGTCTTGATTCGCTTGACGCTGCTG,3.4,5.99,–,6.27,8.2,8.08
CCGATTAACATCAGGGAAGTACATGATGTTAATCGGGTCTTGATTCGCTTGACGCTGCTG,1.18,1.34,1.54,2.86,1.35,9.23
CCGATTAACATCAGACATTCCCATGATGTTAATCGGGTCTTGATTCGCTTGACGCTGCTG,1.46,2.27,1.37,2.26,–,–
CCGATTAACATCAACATTTTCCCTGATGTTAATCGGGTCTTGATTCGCTTGACGCTGCTG,3.52,5.79,4.91,3.41,8.32,1.62
CCGATTAACATCACCAGTTTCCCTGATGTTAATCGGGTCTTGATTCGCTTGACGCTGCTG,2.66,3.06,3.09,2.6,–,–
CCGATTAACATCAGGGGAATGGATGATGTTAATCGGGTCTTGATTCGCTTGACGCTGCTG,5.2,5.95,3.65,4.07,7.13,1.71
CCGATTAACATCAGATTTCTCCCTGATGTTAATCGGGTCTTGATTCGCTTGACGCTGCTG,1.96,3.11,2.92,3.18,–,–
CCGATTAACATCAAGAGTTCCCCTGATGTTAATCGGGTCTTGATTCGCTTGACGCTGCTG,7.18,7.2,6.55,5.77,7.72,7.58
CCGATTAACATCATCAGGGAAAATGATGTTAATCGGGTCTTGATTCGCTTGACGCTGCTG,2.12,4.35,2.95,2.95,–,–
CCGATTAACATCAGGGAAACTACTGATGTTAATCGGGTCTTGATTCGCTTGACGCTGCTG,3.54,4.2,3.89,5.64,4.47,5.85
CCGATTAACATCAATCCCCCCCATGATGTTAATCGGGTCTTGATTCGCTTGACGCTGCTG,7.7,5.57,6.68,4.81,4.56,5.46
CCGATTAACATCACCGTTTTCCCTGATGTTAATCGGGTCTTGATTCGCTTGACGCTGCTG,3.62,4.51,4.03,3.24,6.61,2.19
